Screening results: PubChem BioAssay, National Center for Advancing Translational Sciences (NCATS)
An excerpt weighted towards active compounds, which were near 21% of everything screened.
D3 ag: activates the human D3 dopamine receptor | 0.58% of 410,000 active | AID 652048 | max activation, % | D3R DiscoveRx beta-arrestin cells, luminescence, 90 min | P35462; in the data active means max activation above about 30%; further: 0% is about no effect
Target sequence (P35462 whole entry, looked up): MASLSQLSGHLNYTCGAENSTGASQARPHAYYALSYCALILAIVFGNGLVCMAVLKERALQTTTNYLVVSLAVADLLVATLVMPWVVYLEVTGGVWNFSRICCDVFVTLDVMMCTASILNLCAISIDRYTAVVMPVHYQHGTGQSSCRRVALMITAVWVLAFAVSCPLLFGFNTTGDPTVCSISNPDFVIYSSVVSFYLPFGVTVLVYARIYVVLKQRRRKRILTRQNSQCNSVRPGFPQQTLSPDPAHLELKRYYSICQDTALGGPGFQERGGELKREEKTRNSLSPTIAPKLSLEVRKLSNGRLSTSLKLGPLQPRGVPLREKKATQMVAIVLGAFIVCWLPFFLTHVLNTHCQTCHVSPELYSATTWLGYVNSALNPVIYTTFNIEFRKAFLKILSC
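Agonist-mode cell screen: cells plated at 1500/well and incubated overnight at 37 °C, then exposed to library compounds for 90 min at 37 °C. Detection reagent was added for 30–60 min at room temperature, and luminescence was read.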
D3 antag: blocks the human D3 dopamine receptor | P35462 | D3R cells, DiscoveRx beta-arrestin luminescence, antagonist mode; active compounds read low | max response, negative = inhibition, % | 2.5% of 360,000 active | AID 652054; in the data active means max response below about -50%; inconclusive means no clear call, values can overlap the other calls; further: on the % scale 0 is the no-effect control and ±100 the full control effect
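Cells expressing the human receptor were seeded at 1500 cells/well, incubated overnight at 37 degrees C in 5% CO2, then exposed to library compounds with dopamine controls for 90 minutes at 37 degrees C before luminescent detection.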
DT40 TDP1 no CPT: qHTS for Inhibitors of human tyrosyl-DNA phosphodiesterase 1 (TDP1): qHTS in cells in absence of CPT. AID 686978, 2013. 15% of 420,000 active. Potency, µM (series often up to 46.2 µM), for inactives: at the highest dose activity change, negative = growth inhibition, most hits filed as inhibitors. DT40 Tdp1-/- hTDP1 cells, no CPT, ATP luminescence, 48 h; further: potency means the concentration at half of the fitted maximal effect; on the % scale 0 is the no-effect control and ±100 the full control effect; nearly all actives have a fitted effect of over 55% in size
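Stably hTDP1-transfected Tdp1-null chicken DT40 cells were treated with library compounds minus camptothecin and grown for at least 48 hr at 37 °C, after which cellular ATP was quantified by luminescence.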
ClpP mod: qHTS Assay for Activators of ClpP; Potency, µM (titrated, usually from 57.5 µM), without a hit: top-dose activity change, negative = active; ATP-dependent Clp protease proteolytic subunit (Bacillus subtilis (strain 168)), P80244; 1.9% of 340,000 active; purified B. subtilis ClpP, FRET peptide cleavage, 20 min; active means well fitted falling curve with a large enough effect; inconclusive means small, poorly fitted or top-dose-only effect; inactive means no such curve, though single readings can be large or run the other way; further: potency means the concentration at half of the fitted maximal effect; the source files actives as falling curves though it sought activators and does not explain the sign; nearly all actives have a fitted effect of over 65% in size
Target sequence (P80244 whole entry, looked up): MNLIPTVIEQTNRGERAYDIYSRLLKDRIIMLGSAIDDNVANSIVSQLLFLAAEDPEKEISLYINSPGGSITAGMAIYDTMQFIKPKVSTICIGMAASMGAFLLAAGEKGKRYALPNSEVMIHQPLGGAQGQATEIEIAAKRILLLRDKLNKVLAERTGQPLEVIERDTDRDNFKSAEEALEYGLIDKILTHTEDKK
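FRET quenching reversal measured ClpP activation: 10 microg/mL B. subtilis ClpP at pH 8 with the FRET-FV decapeptide, read at 430 nm after 320 nm excitation. The 20-min minus 0-min signal was scaled between DMSO/no-enzyme wells and ADEP (5.8 microM final).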
TDP1 cell CPT: DT40-hTDP1 cell growth loss with CPT | chicken DT40 Tdp1-/-;hTDP1 cells + 20 nM CPT, ATP luminescence, 48 h | Potency, µM (top dose mostly 46.2 µM), without a hit: top-dose activity change, negative = growth inhibition, most hits filed as inhibitors | 12% of 420,000 active; further: potency means the concentration at half of the fitted maximal effect; on the % scale 0 is the no-effect control and ±100 the full control effect; nearly all actives have a fitted effect of over 55% in size
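Chicken DT40 Tdp1-/- cells stably complemented with human TDP1 were seeded at 400 cells/well in medium containing 20 nM camptothecin, exposed to pin-transferred compounds, and grown at 37 °C for at least 48 hr. Viability was read as ATP luminescence.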
IL1B secr inh: blocks inflammasome-driven IL-1 beta release; THP-1 LPS/ATP IL-1B secretion, AlphaLISA, 16 h; active compounds read low; activity change, % at 57.5 µM; 4.7% of 360,000 active; in the data active means activity change below about -50%; inconclusive means mostly about -30% to -49%; further: on the % scale 0 is the no-effect control and ±100 the full control effect
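Secreted IL-1B measured by AlphaLISA bead assay after 16 h compound exposure of THP-1 cells; compounds (final up to 57.5 uM) added 1 h before LPS (250 ng/mL) and ATP (1.25 mM) stimulation; lower signal means less secretion.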
Active calls of the source: *; ? = inconclusive; nt = no result shown; [ ] = another dose, or the depositor's remark. Unless noted, the call rests on the fitted dose curve; in most records, active means well fitted inhibition curve with a large enough effect; inconclusive means small, poorly fitted or top-dose-only effect; inactive means flat fitted curve, though single readings scatter.

SMILES	D3 ag	D3 antag	DT40 TDP1 no CPT	ClpP mod	TDP1 cell CPT	IL1B secr inh
CCC(=NCCCN1CCOCC1)c1c(O)n(-c2ccccc2C)c(=O)[nH]c1=O	-7	-1	-4%	1%	-10%	13
CCN(CC)CCNC(=O)c1c(O)c2ccccc2n(Cc2ccccc2)c1=O	-8	-11	16µM*	-5%	18µM*	-6
C[C@H](CCC(=O)O)[C@H]1CC[C@H]2[C@H]3C(CC[C@]12C)[C@@]1(C)CC[C@@H](O)C[C@H]1C[C@H]3O (stereo partly specified)	nt	nt	-4%	nt	-8%	nt
O=S(=O)(c1ccc(Cl)cc1)N1Cc2cc(Br)ccc2-n2nncc2C1	3	0	23µM*	-1%	21µM*	6
CCc1ccc(NC(=O)c2ccc3oc(=O)n(Cc4ccccc4)c3c2)cc1	1	nt	18µM*	?	?	nt
CCCCCCCCN1C(=O)[C@H](CC(=O)N2CCCCC2)C[C@@]2(C(=O)OCC)CCCC=C12	2	-16	5.8µM*	1%	7.3µM*	?
NC(=O)c1ncn([C@@H]2O[C@H](CO)[C@@H](O)[C@H]2O)n1	0	-9	1µM*	1%	1.5µM*	-10
CN(C)c1ccc(/C=C/C=C/c2sc3ccccc3[n+]2C)cc1	-8	-19	0.13µM*	nt	0.92µM*	-90*
CCOc1ccc(-c2cc(C)[n+](CCO)c(-c3ccc(OCC)cc3)c2)cc1	5	-1	0.65µM*	3%	1.5µM*	-75*
CC(N)Cc1ccc2c(c1)OCO2 (stereo unspecified)	-5	nt	-10%	nt	-13%	nt
C=CCc1c(C)nc(C)nc1N/N=C/c1ccc(N(C)C)cc1	-4	9	21µM*	20µM*	4.6µM*	20
O=C(CN1CC=C(c2ccccc2)CC1)NC(=O)NCc1ccccc1	-18	-17	?	1%	?	6
COc1ccc(C(=O)C2CCCN(C3CSCCSC3)C2)cc1OC (stereo unspecified)	-3	-25	?	?	-1%	5
C[C@@H]1CN([C@@H](C)CO)C(=O)c2cccc(NC(=O)c3ccncc3)c2O[C@@H]1CN(C)Cc1ccc(-c2ccccc2)cc1	2	0	?	2%	?	?
CCOC(=O)c1c(C)[nH]c(C(=O)C(Cc2ccccc2)N(C)C)c1C (stereo unspecified)	-11	0	?	-1%	?	-10
Cc1cc(C)n(-c2ccc(NN=C(C#N)C#N)cc2)n1	0	0	7.3µM*	3%	10µM*	-13
CC(C)C[C@H](CN)CC(=O)O	2	nt	-18%	nt	-17%	nt
c1ccc(N2CCCC3(CCNCC3)C2)nc1	nt	nt	16µM*	nt	?	nt
CCCCCCn1c(N)c(C(=O)NCCN2CCOCC2)c2nc3ccccc3nc21	8	-9	?	25µM*	21µM*	-73*
C[C@H](NC(=O)[C@@H](N)Cc1ccc(O)cc1)C(=O)N[C@@H](Cc1ccccc1)C(=O)NCC(=O)N[C@@H](Cc1ccc(O)cc1)C(=O)N1CCC[C@H]1C(=O)N[C@@H](CO)C(N)=O	nt	nt	3%[4.12 µM]	nt	4%[4.12 µM]	nt
CCOc1ccc(NC(=O)CCNC(=O)N2C[C@H]3C[C@@H](C2)c2cccc(=O)n2C3)cc1	-19	-3	3%	-5%	5%	5
C=CCN(CC(=O)c1sc(C(=O)OCC)nc1C)c1cccc(Br)c1	2	30	?	-1%	?	26
O=c1[nH]c(=S)n(-c2ccc(Cl)cc2)c(O)c1C=Nc1ccc(N2CCOCC2)cc1	11	-9	1%	-1%	-20%	15
COc1ccc(CCNC2CCCCC2)cc1OC	-12	-6	11%	nt	16%	0
CN1CCN(Cc2cc(C(C)(C)C)c(O)c(C(C)(C)C)c2)CC1	-9	-82*	-14%	-1%	?	-3
SMILES	D3 ag	D3 antag	DT40 TDP1 no CPT	ClpP mod	TDP1 cell CPT	IL1B secr inh
Cc1cccc(CSc2nc3c(cc2C#N)CN(C)CC3)c1	-1	-26	2%	0%	6%	6
Cc1cccc(-n2c(-c3cccs3)nc3ccccc3c2=O)c1	2	13	?	-1%	16µM*	24
Cc1cccc(NC(=O)CSc2ccc(-c3ccco3)nn2)c1	1	7	29µM*	?	?	0
CCn1cc(CN2CCCC(C(=O)c3cccc(OC)c3)C2)c(C)n1 (stereo unspecified)	-4	-18	-27%	nt	-21%	35
COc1ccc(Cl)cc1NC(=O)CSc1ncnc2c1oc1ccccc12	3	-1	?	1%	?	17
COc1ccccc1OCC(=O)N1CCCC(N(C)Cc2ccccc2)C1 (stereo unspecified)	-17	-20	-5%	-1%	-14%	2
CC(C)=CCCC1(C)C=Cc2c(O)c3c(c(CC=C(C)C)c2O1)OC12C(=CC4CC1C(C)(C)OC2(C/C=C(/C)C(=O)O)C4=O)C3=O (stereo unspecified)	nt	nt	1µM*	nt	0.92µM*	nt
CNC(=O)Oc1ccc2c(c1)C1(C)CCN(C)C1N2C (stereo unspecified)	nt	nt	30µM*	nt	24µM*	nt
Cc1cc(-c2nc3ccccc3s2)ccc1NC(=O)c1cc(Cl)ccc1Cl	9	nt	?	2%	?	nt
S=C(S)N1CCNCC1	-4	nt	-17%	nt	-14%	nt
Cc1cccc(C)c1NC(=O)CN(C)CC(=O)Nc1ccc(C#N)c(Cl)c1	2	1	13µM*	1%	18µM*	0
CC1=C[C@@H]2c3cccc4[nH]cc(c34)C[C@H]2N(C)C1	54*	-22	?	nt	?	-1
CCN(CCCNS(=O)(=O)c1ccc2c(c1)oc(=O)n2C)c1cccc(C)c1	-7	17	?	-5%	?	-12
O=C(NC(=S)N1C[C@H]2C[C@H](C1)c1cccc(=O)n1C2)c1ccc(Cl)cc1Cl	-4	22	1%	-1%	2%	-1
O=[N+]([O-])c1ccccc1-c1cc(-c2ccccc2)cc(-c2ccccc2)[n+]1Cc1ccccc1Cl	-19	-4	0.73µM*	1%	0.65µM*	0
